In PubChem BioAssay AID651658 (Broad Institute, 2012):
“And” between values parts separate entries of the source, which are not always exact repeats. Identical values can stand only once. The campaign covered roughly 340,000 compounds. About 5,100 (1.5%) were called active. The sample as a whole holds a higher share of actives than the screen did. A number with no mark means an inactive call.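 How the source made its calls: active means mean Tm shift, scaled 0 neutral to 100 positive control, at about 1.3% or above, every replicate too (limit read from the data); inconclusive means no clear call, values can overlap the other calls; inactive means the rest.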

Molecular target: Fibroblast growth factor 22 (Homo sapiens) (UniProt Q9HCT0)
Sequence (Q9HCT0 whole entry, looked up): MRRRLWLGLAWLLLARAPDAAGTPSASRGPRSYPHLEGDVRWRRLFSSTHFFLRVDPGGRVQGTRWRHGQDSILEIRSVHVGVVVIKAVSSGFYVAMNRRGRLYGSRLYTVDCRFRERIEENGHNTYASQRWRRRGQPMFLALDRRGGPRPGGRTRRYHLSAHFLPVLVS
Assay: binders of human FGF22 protein, primary screen, FGF22 synaptogenesis inhibitor project, biophysical, thermal shift, single point (AID 651658)
Details: recombinant FGF22 thermal shift, SYPRO orange fluorescence; at 9.99 µM; stronger effect = higher value; percent of sucrose octasulfate shift, DMSO zero

| SMILES | activity (Tm shift, normalised) |
| --- | --- |
| O=[N+]([O-])c1ccc(N2CCN(CC(O)COc3ccccc3)CC2)cc1 (stereo not drawn) | 43.9% (active) |
| CCCC#Cc1ccc([C@H]2[C@H]3CN(C(=O)Nc4cccc(F)c4)CC(=O)N3[C@H]2CO)cc1 | 0.366% |
| C/C=C/c1cnc2c(c1)C(=O)N([C@H](C)CO)C[C@H](C)[C@@H](CN(C)CC1CCOCC1)O2 | -0.049% |
| C[C@H](CO)N1C[C@H](C)[C@@H](CN(C)C(=O)Cc2ccncc2)Oc2ncc(C3=CCCCC3)cc2C1=O | 0.188% |
| CCN(CC(=O)Nc1cccc(S(N)(=O)=O)c1)Cc1nc2ccccc2c(=O)[nH]1 | 42.3% |
| O=C1CC(c2ccccc2)C(=O)N2C(=O)CC(c3ccccc3)C(=O)N12 (stereo not drawn) | -0.169% |
| Cc1ccc(SC(C)C(=O)NCc2ccc(F)cc2)cc1 (stereo not drawn) | 43.3% (active) |
| CC(=O)c1c(-c2ccccc2)c2ccccc2[nH]c1=O | 43.2% (active) |
| O=C(N/N=C/c1ccc(OCc2ccccc2)cc1)c1ccc(O)cc1 | 2.5% (active) |
| C[C@@H]1CCCCO[C@@H](CN(C)C(=O)CCCN(C)C)[C@@H](C)CN([C@H](C)CO)C(=O)c2cc(NC(=O)CCCN(C)C)ccc2O1 | -0.145% |
| COCc1c(N)c(C)nc(Cl)c1C#N | 43% (active) |
| CCCC(=O)Nc1ccc2c(c1)C(=O)N(C)C[C@H](OC)[C@@H](C)CN[C@H](C)CO2 | -0.019% |
| CO[C@H]1CN(C)C(=O)c2cc(NC(=O)Nc3ccc4c(c3)OCO4)ccc2OC[C@@H](C)NC[C@@H]1C | -0.132% |
| COCC(=O)N1CC2(CN(C(=O)c3cccnc3)C2)c2c([nH]c3cc(OC)ccc23)[C@H]1CO | -0.173% |
| C=CCn1cc(-c2cccc(C(F)(F)F)c2)cc(C#N)c1=O | 42.9% (active) |
| COc1ccc2c3c(n(C)c2c1)[C@@H](CO)N(C(=O)Nc1ccccc1F)CC31CCN(C(=O)c2ccccc2F)CC1 | -0.032% |
| O=C(C[C@H]1C[C@@H]2c3cc(NC(=O)c4ccc5c(c4)OCO5)ccc3O[C@@H]2[C@@H](CO)O1)NCc1cccnc1 | -0.297% |
| CCCN(C)C[C@@H]1OCCCC[C@@H](C)Oc2ccc(NS(=O)(=O)c3c(C)noc3C)cc2C(=O)N([C@H](C)CO)C[C@@H]1C | -0.518% |
| O=C(OCC(=O)N1CCN(C(=O)c2ccco2)CC1)c1cccc(O)c1 | 0.05% |
| O=C(NCCO)c1cccc(-c2cccc3nccn23)c1 | -0.228% |
| CC(C)c1ccc(C2C(C#N)=C(N)Oc3c2oc(CO)cc3=O)cc1 (stereo not drawn) | -0.049% |
| COc1ccc2c3c([nH]c2c1)[C@@H](CO)N(C(=O)Nc1ccc(F)cc1)CC31CN(S(C)(=O)=O)C1 | -0.554% |
| CN(c1ccccc1)S(=O)(=O)c1ccc(C(=O)N2CCN(c3ccccc3Cl)CC2)cc1 | -0.343% |
| OC[C@@H]1Nc2ccc(-c3ccc(F)cc3)cc2[C@@H]2[C@H]1CCN2Cc1ccc(F)cc1 | -0.323% |

| SMILES | activity (Tm shift, normalised) |
| --- | --- |
| C[C@H]1CN([C@@H](C)CO)C(=O)Cc2cc(NC(=O)Cc3cn(C)c4ccccc34)ccc2O[C@@H]1CN(C)Cc1ccccc1 | 1.38% (active) |
| COc1ccc2c3c(n(C)c2c1)[C@@H](CO)N(C(=O)C1CC1)CC31CN(C(=O)C2CCOCC2)C1 | -0.006% |
| COc1ccc2c3c([nH]c2c1)[C@H](CO)N(Cc1ccccc1)CC31CCN(C(=O)c2ccccn2)CC1 | -0.204% |
| COc1cc(CN(C)Cc2nc3cc(C(F)(F)F)ccc3c(=O)[nH]2)ccc1OC(F)F | -0.382% |
| O=C(C[C@H]1C=C[C@H](NC(=O)Nc2cc(F)ccc2F)[C@H](CO)O1)Nc1ccccc1 | 0.041% |
| Clc1ccc(C[n+]2cc(-c3ccccc3)n3c2CCC3)cc1 | -0.249% |
| C[C@@H]1CCCCO[C@@H](CN(C)Cc2ccccc2)[C@H](C)CN([C@H](C)CO)C(=O)c2cc(NC(=O)Nc3cccc4ccccc34)ccc2O1 | -0.579% |
| CC(=O)O[C@]1(C(C)=O)CC[C@H]2[C@@H]3C=C(C)C4=CC(=O)CC[C@]4(C)[C@H]3CC[C@@]21C | -0.13% |
| CSc1ccc(/C=N/NC(=O)c2cccc(Cl)c2)cc1 | 0.743% |
| C[C@H]1CN([C@@H](C)CO)C(=O)Cc2cc(NC(=O)Cc3cn(C)c4ccccc34)ccc2O[C@H]1CN(C)Cc1ccccc1 | 1.01% |
| Cc1noc(C)c1NC(=O)N(C)C[C@H]1OCCCC[C@@H](C)Oc2ccc(NC(=O)NC(C)C)cc2C(=O)N([C@H](C)CO)C[C@@H]1C | 0.234% |
| CCCN1C[C@H](C)[C@@H](OC)CN(C)C(=O)c2cc(NS(=O)(=O)CC)ccc2OC[C@H]1C | -0.257% |
| O=C(COC(=O)/C=C/c1ccc(Cl)cc1)NC1CCS(=O)(=O)C1 (stereo not drawn) | 0.02% |
| COc1ccc(CN(C)Cc2nc3cc(OC)c(OC)cc3c(=O)[nH]2)c(OC)c1 | 43.6% (active) |
| O=C(COC(=O)c1cc2c(s1)CCCC2)NCc1ccccc1Cl | 2.24% (active) |
| CN1C(=O)c2cc(NC(=O)c3cccc(F)c3)ccc2OC[C@@H]2O[C@@H](CC(=O)NCC3CCCCC3)CC[C@H]21 | -0.226% and -0.131% |
| CNC(=O)C[C@H]1CC[C@H]2[C@H](COc3ccc(NC(=O)c4cc(C)on4)cc3C(=O)N2C)O1 | -0.057% |
| C[C@@H]1CN([C@H](C)CO)C(=O)c2cc(NC(=O)c3ccncc3)ccc2O[C@@H]1CN(C)C(=O)Nc1ccc(F)cc1 | -0.074% |
| COCC#Cc1ccc([C@H]2[C@H]3CN(Cc4ccncc4)CCCCN3[C@H]2CO)cc1 | 0.633% |
| O=C(NCC[C@@H]1CC[C@H](NC(=O)C2CC2)[C@H](CO)O1)c1cnccn1 | 0.118% |
| CO[C@H]1CN(C)C(=O)c2cc(NS(=O)(=O)c3ccccc3)ccc2OC[C@H](C)NC[C@@H]1C | -0.185% |
| CC(C)(C)N1C(=O)c2c(C(=O)OCc3ccccc3)[nH]c(-c3ccccc3)c2C1=O | 2.17% (active) |
| CCOc1ccc(NC(=O)CC2C(=O)N(c3ccccc3)C(=O)N2CCOC)cc1 (stereo not drawn) | -0.014% |
| S=C(Nc1ccc(Cl)cc1Cl)N1CCCC1 | -0.146% |
